# Screening data (PubChem)
# tim23-1 inh: growth inhibitors of tim23-1 mutant yeast. S. cerevisiae tim23-1 growth, BacTiter-Glo luminescence, 24 h. inhibition, % at 20 µM. 330,000 compounds, 1.3% hits. AID 463212;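 active = growth inhibition of the mutant yeast at or above 50%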;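 note: temperature-sensitive mutant grown at 25 °C; plate controls were DMSO-treated mutant yeast for no effect and medium wells lacking yeast for full effect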
# PfHsp90 yeast 2: growth inhibition of yeast expressing Plasmodium Hsp90. S. cerevisiae expressing PfHsp90, BacTiter-Glo ATP, 48 h; yeast lacking PDR1 and PDR3 efflux regulators. inhibition, % at 9.4 µM. 310,000 compounds, 0.32% hits. AID 504621;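 active = every replicate shows inhibition above about 80%, whatever the replicate mean, limit read from the data; inconclusive = mean inhibition reaches the set limit but some replicate falls short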;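 note: 0% = DMSO neutral controls and 100% = 20 µM radicicol positive controls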
# Calb FLC: C. albicans growth modulation with fluconazole | C. albicans CaCi-2 (fluconazole-resistant clinical isolate) + fluconazole, Alamar Blue growth, 48 h | growth inhibition, % (no concentration beside the values) | 300,000 compounds, 0.57% hits;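 active = growth inhibition above about 58% in most replicates, limit read from the data, passing the limit was not always enough; inconclusive = exactly half the replicates above a set limit; inactive = most replicates below a set limit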;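 note: all wells also contain fluconazole at 8 µg/ml as a sub-toxic cotreatment; 0% = median of DMSO wells and 100% = median of geldanamycin control wells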
# SKKanGAS inh: blocks kanamycin growth of S. pyogenes SKKanGAS strain; BacTiter-Glo, 6 h; inhibition, % at 7.5 µM; 300,000 compounds, 1.3% hits; AID 1662;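 active = mean replicate score, as percent of positive control median, at least 50; inconclusive = mean below 50 but one replicate at or above 50; inactive = mean and every replicate below 50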;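 note: strain carries kanamycin resistance gene driven by streptokinase promoter and grows in 40 µg/ml kanamycin; loss of luminescence reflects streptokinase promoter inhibition or plain growth inhibition; 0% = median of DMSO wells and 100% = positive control at its reference dose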
# tim10-1 inh: growth inhibitors of tim10-1 mutant yeast; S. cerevisiae tim10-1 ts strain growth, BacTiter-Glo, 24 h; inhibition, % at 20 µM; 330,000 compounds, 2.2% hits;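 active = inhibition of at least 40%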;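 note: mutant grown at 25 °C; 0% = DMSO wells with yeast and 100% = wells holding no yeast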
# TIM10 inh: TIM10 yeast growth inhibition | inhibition, % at 10 µM | S. cerevisiae TIM10 strain growth, BacTiter-Glo luminescence, 24 h | 330,000 compounds, 1.4% hits;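 active = inhibition of 40% or more at the single tested concentration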;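 note: wild-type TIM10 isogenic control strain grown at permissive 25 °C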
# Starred values were filed as active, the others as inactive; ? = inconclusive; / = not tested or not shown. Hits are enriched below; roughly 4.7% of the tested compounds scored in any of these assays.
SMILES,tim23-1 inh,PfHsp90 yeast 2,Calb FLC,SKKanGAS inh,tim10-1 inh,TIM10 inh
Clc1ccc(-[n+]2c(-c3cccc(Br)c3)[nH]c3nc4ccccc4nc32)cc1,31,-34,1,85*,29,17
Cc1ccc(N(Cc2ccccc2)C(=O)c2cc(S(=O)(=O)N3CCOCC3)ccc2F)cc1,22,22,/,/,15,12
CC12CCC(C(=O)Nc3cccc(Cl)c3Cl)([C@H](Br)C1=O)C2(C)C (stereo partly specified),17,-21,1,54*,17,15
COc1ccc(C(=O)NC(=S)Nc2ccc(N3CCOCC3)c(Cl)c2)cc1[N+](=O)[O-],6,0,-6,68*,3,1
CC(C)Oc1ccc(CNS(=O)(=O)c2csc(C(N)=O)c2)cc1,-11,1,-2,-15,-9,3
C/C(=N\Nc1ccc(Cl)c(C(=O)O)c1)c1ccc(Br)s1,7,4,3,58*,10,8
O=C1[C@@H]2C(c3cccnc3)=NO[C@@H]2C(=O)N1c1ccc(Br)cc1,11,94*,4,-1,-6,3
C/C(=N\NC(=S)Nc1cccc(C)c1)c1cccc(N)c1,37,-28,-12,11,37,24
CC(=O)OCC1=C(C(=O)O)N2C(=O)C(NC(=O)c3ccc(COc4cccc(Cl)c4Cl)o3)C2SC1 (stereo unspecified),16,-10,6,72*,13,9
O=C1C=CC(=O)N1Cc1ccccc1,20,110*,/,-2,37,13
CCOC(=O)c1cnc2ccc(OCC)cc2c1N(C)Cc1ccccc1,20,/,1,11,12,-1
C[C@@H](C[C@@H](O)[C@H](O)C(C)(C)O)[C@@H]1CC[C@]2(C)C3=CC[C@H]4C(C)(C)C(=O)CC[C@]4(C)[C@H]3CC[C@@]12C,28,3,-5,96*,12,18
COc1cc(N2C(=O)C=CC2=O)c(OC)cc1Cl,-12,109*,7,2,40,12
CCCCCCCN(c1ccccc1)[C@@H]1C[C@H]2CCCC(=O)N3CC[C@@H](C1)[C@@H]23,/,3,/,/,/,/
C=C(C)COc1ccc(-c2ncncc2Oc2ccc(OC)cc2)c(O)c1,21,/,3,55*,8,20
Cc1cc(C(=O)NC(=S)Nc2ccccc2N2CCCC2)ccc1[N+](=O)[O-],7,-1,27,-8,13,0
O=C(Nc1nnc(-c2ccc3c(c2)CCCC3)o1)C1COc2ccccc2O1 (stereo unspecified),32,-123,1,99*,13,5
O=C(N/N=C/c1cc(Br)ccc1O)c1cccc(N2CCCC2=O)c1,22,-4,94*,27,0,-12
COc1ccc(CCNC(=O)CCc2cn(C)c3ccccc23)c(OC)c1OC,23,0,-10,-5,16,14
COc1cc(C(=O)OCC(=O)Nc2ccc(C)cc2)cc(OC)c1OC,4,4,5,-3,-12,0
CC(=O)Oc1ccc2occ(-c3ccccc3)c2c1,27,-11,-8,6,24,17
O=C(Nc1ccc(Cl)c(Cl)c1)C1CC(=O)N(c2ccc(Br)cc2)C1 (stereo unspecified),46,-36,?,54*,26,29
NS(=O)(=O)c1ccc(CCNC(=O)c2ccc(NC3=NC4CS(=O)(=O)CC4S3)cc2)cc1 (stereo unspecified),-1,10,5,-2,8,1
O=C(c1cc2ccccc2oc1=O)N(Cc1ccco1)Cc1cccs1,36,/,4,2,27,2
CCCOC(=O)c1ccc(NC(=O)c2ccoc2C)cc1,10,22,6,5,-1,-2
SMILES,tim23-1 inh,PfHsp90 yeast 2,Calb FLC,SKKanGAS inh,tim10-1 inh,TIM10 inh
O=C(O)CCCCN1C(=O)/C(=C\c2ccc(OCc3ccccc3)c(OCc3ccccc3)c2)SC1=S,9,-14,8,50*,16,12
O=C(NCCCN1CCCC1=O)Nc1ccc([N+](=O)[O-])cc1,22,39,-3,-1,-12,9
Cc1nnc(SCc2nc3ccccc3[nH]2)s1,-8,1,-6,0,-6,-2
COc1cccc(NC(=O)COC(=O)c2cc(=O)c3ccccc3o2)c1,-11,7,/,/,-9,-3
Cc1cc(C(=O)OCC(=O)Nc2ccc(S(N)(=O)=O)cc2)c2ccccc2n1,17,10,127*,-3,17,20
Cc1nnc(SCC2=C(C(=O)O)N3C(=O)C(NC(=O)Cc4ccccc4)C3SC2)s1 (stereo unspecified),8,8,/,/,7,-8
O=C(NNC(=S)NC(=O)c1cccnc1)c1ccc(Cl)cc1,12,34,17,52*,25,1
COc1ccc2nc(C3CCCCC3)nc(C3CCCCC3)c2c1,14,15,-2,90*,-15,-15
COc1ccc(O)c(C2=Nc3ccccc3N=C(c3cccs3)C2)c1,25,7,2,60*,18,9
Cc1nn2c(-c3ccccc3)nnc2c2ccccc12,35,/,/,/,27,32
COc1ccc2sc(N(CCCN(C)C)C(=O)c3ccc(S(=O)(=O)N4CCc5ccccc5C4)cc3)nc2c1,10,5,-11,20,30,15
CCN(CC)S(=O)(=O)c1ccc(N/N=C/c2ccc(O)cc2O)nc1,14,-19,91*,-1,-7,4
CCN(CC(=O)Nc1ccc2c(c1)OCCO2)S(=O)(=O)c1ccc(F)cc1,12,1,-4,1,-8,13
CC(C)(C)c1ccc(NC(=O)COC(=O)c2ccc([N+](=O)[O-])s2)cc1,/,109*,/,/,/,/
O=c1oc2cc(O)ccc2s1,-4,18,-10,-3,-8,-1
Cc1ccc(NC(=O)c2ncn(CCCNCC(C)c3ccccc3)n2)cc1C (stereo unspecified),/,-23,/,/,/,/
Cc1ccc(C)c(S(=O)(=O)/N=C2\C=C(NS(=O)(=O)c3ccccc3)C(=O)c3ccccc32)c1,45,-4,67,107*,28,22
Cc1ccc(NC(=O)CSCc2cc(=O)n3ccsc3n2)cc1,6,-2,-2,-6,10,4
O=C(N/N=C/c1ccc(Br)cc1)c1ccc(NC(=O)c2ccccc2)cc1,/,-10,/,/,/,/
Cc1ccc(C)c(/C=N/n2cc(-c3ccccc3)[nH]c2=S)c1,3,-19,-4,35,35,35
Cc1cc(C)c(S(=O)(=O)N2CCC(C(=O)NCc3ccncc3)CC2)c(C)c1,0,-7,/,-7,0,17
Cc1ccc(C(=O)O)cc1N1C(=O)c2cccc3c([N+](=O)[O-])ccc(c23)C1=O,12,-24,5,13,8,2
